Where a name gives a salt, the structure may show the parent alone.

Test in all cases: Euclidean distance of Cell Painting phenotypic profile (signed KS, 77 features) to DMSO centroid (dimensionless distance); 5 or 10 uM (library dependent); higher = stronger phenotypic change vs DMSO (phenoactivity)
Holding throughout (details): 48 h

One assay deals with 786-O. An outline of the steps:
(§1)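 Stained cells were imaged confocally at 20X with 9 fields per well, after 48 h of exposure to library compounds at 10 or 5 uM (set by library; 0.1% DMSO final). The cells were five cancer lines and a healthy fibroblast line. From the images, Harmony extracted 77 features, each expressed as a signed Kolmogorov-Smirnov statistic relative to same-plate vehicle wells. Phenoactivity is measured as Euclidean distance to the median vehicle profile, using plate-position-corrected, correlation-weighted profiles averaged across replicates at the top dose.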

A further assay deals with A549. Summed up:
as §1

The subject of a further assay is DU145. An outline of the steps:
as §1

Another assay deals with FB. Summed up: as §1
A further assay has as its system HEPG2. An outline of the steps: as §1
The next assay deals with OVCAR4. Summed up:
as §1

Turning to `CC(=O)N1CCN(CCOc2ccc(C3CCN(C4=Nn5c(nnc5C(F)(F)F)CC4)CC3)cc2)CC1`, the Euclidean distance stood at 1.54 in the assay with 786-O; 0.992 with A549; 1.22 in the assay with DU145; 1.76 in the assay with FB; 2.06 with HEPG2; 2.66 in the assay on OVCAR4.

In the case of `CC(C)n1nc(-c2ccc3oc(N)nc3c2)c2c(N)ncnc21`, the Euclidean distance with 786-O worked out at 3.74; in the assay on A549, 3.47; in the assay with DU145, 2.16; with FB it was 5.4; in the assay on HEPG2, 2.31; in the assay with OVCAR4 it was 3.52.

For the molecule `C=CC(=O)Nc1cccc(Oc2nc(Nc3ccc(N4CCN(C)CC4)c(F)c3)nc3[nH]ccc23)c1` [Avitinib (AC0010)], the Euclidean distance with 786-O came to 4.87; in the assay on A549, 4.16; with DU145 it was 3.49; with FB, 3.92; with HEPG2, 3.45; in the assay on OVCAR4, 3.76.

With `Nc1nc(Cl)nc2c1ncn2[C@@H]1O[C@H](CO)[C@@H](O)[C@@H]1F` [Clofarabine], the Euclidean distance in the assay on 786-O worked out at 3.26; in the assay on A549, 2.36; in the assay on DU145, 2.96; in the assay on FB, 3.41; with HEPG2, 3.02; in the assay with OVCAR4, 3.09.

`NC(=O)c1ccc(I)c([N+](=O)[O-])c1` [Iniparib (BSI-201)]: the Euclidean distance in the assay with 786-O turned out to be 1.06; with A549, 0.758; with DU145, 1.44; in the assay with FB, 1.31; in the assay on HEPG2, 0.803; in the assay with OVCAR4 it was 1.14.

`COc1ccc2c(Oc3ccc(NC(=O)c4c(C)n(CC(C)(C)O)n(-c5ccccc5)c4=O)nc3)ccnc2c1`: the Euclidean distance in the assay on 786-O was found to be 1.16; in the assay with A549, 1.01; in the assay on DU145, 1.02; in the assay on FB, 3.08; with HEPG2 it was 0.897; in the assay on OVCAR4 it was 0.976.

As for `Cc1cccc(Nc2ccncc2S(=O)(=O)NC(=O)NC(C)C)c1` [Torsemide], the Euclidean distance was determined as 0.608 in the assay on 786-O; 0.66 in the assay with A549; 0.572 in the assay with DU145; 0.798 in the assay on FB; 0.917 in the assay with HEPG2; 0.866 with OVCAR4.

As to `CCCCCCCCOc1ccccc1C(=O)Nc1ccc(C(=O)OCC[N+](C)(CC)CC)cc1` [Otilonium Bromide], the Euclidean distance amounted to 1.03 with 786-O; 1.09 in the assay on A549; 1.91 in the assay on DU145; 1.24 in the assay with FB; 1.11 in the assay on HEPG2; 1.03 in the assay on OVCAR4.

For the molecule `CC1(C)O[C@@H]2C[C@H]3[C@@H]4CCC5=CC(=O)CC[C@]5(C)[C@@]4(F)[C@@H](O)C[C@]3(C)[C@]2(C(=O)CCl)O1` [Halcinonide], the Euclidean distance in the assay with 786-O came out at 1.46; with A549 it was 2.25; with DU145, 2.18; with FB it was 2; with HEPG2, 0.493; in the assay on OVCAR4 it was 1.78.

Consider `CO/N=C(/C(=O)N[C@@H]1C(=O)N2C(C(=O)OCOC(=O)C(C)(C)C)=C(C)CS[C@H]12)c1csc(N)n1` [Cefetamet pivoxil hydrochloride], for which the Euclidean distance in the assay with 786-O worked out at 1.66; in the assay with A549, 1.04; in the assay on DU145, 1.11; in the assay with FB, 0.939; in the assay on HEPG2 it was 0.729; in the assay on OVCAR4 it was 0.914.

Take `Cc1cccc(Nc2cc(Cl)nc(SCC(=O)O)n2)c1C`: the Euclidean distance with 786-O stood at 1.08; in the assay with A549, 0.839; in the assay with DU145, 0.785; with FB, 0.914; in the assay on HEPG2 it was 0.873; with OVCAR4 it was 0.647.

As for `CC(C)[C@H](N)C(=O)OCCOCn1cnc2c(=O)nc(N)[nH]c21` [Valaciclovir HCl], the Euclidean distance in the assay with 786-O was 1.18; in the assay on A549, 1.31; in the assay on DU145, 2.3; in the assay on FB it was 0.774; in the assay with HEPG2, 1.28; in the assay on OVCAR4, 1.37.

For `c1cnc(NCc2ccc(CNc3ncccn3)cc2)nc1`, the Euclidean distance was found to be 1.17 in the assay with 786-O; 0.784 in the assay on A549; 0.977 in the assay on DU145; 0.642 with FB; 0.488 in the assay with HEPG2; 1.22 with OVCAR4.

Turning to `OC(CNCC(O)C1CCc2cc(F)ccc2O1)C1CCc2cc(F)ccc2O1` (centres undefined) [Nebivolol], the Euclidean distance came to 1.39 in the assay on 786-O; 1.67 in the assay with A549; 0.832 with DU145; 1.65 with FB; 2.26 with HEPG2; 1.58 with OVCAR4.

Take `CC1=CC[C@@](O)(C(C)C)CC1` [Terpinen-4-ol]: the Euclidean distance with 786-O is 0.644; with A549, 0.999; with DU145, 0.827; in the assay on FB, 0.873; with HEPG2, 0.873; in the assay with OVCAR4, 0.882.

For `CCCC(=O)OCOC(=O)C1=C(C)NC(C)=C(C(=O)OC)C1c1cccc(Cl)c1Cl` (centres undefined) [Clevidipine Butyrate], the Euclidean distance is 1.64 with 786-O; 0.675 with A549; 1.47 with DU145; 0.951 with FB; 2.16 in the assay with HEPG2; 1.78 in the assay on OVCAR4.

As to `CCCC(=O)Nc1ccc(OCC(O)CNC(C)C)c(C(C)=O)c1` (centres undefined) [Acebutolol HCl], the Euclidean distance in the assay on 786-O came to 0.96; in the assay on A549 it was 0.8; in the assay on DU145 it was 1.23; in the assay on FB, 1.3; in the assay on HEPG2, 0.817; with OVCAR4 it was 1.34.

Turning to `COc1ccc(/C=C\c2cc(OC)c(OC)c(OC)c2)cc1O` [Combretastatin A4], the Euclidean distance came out at 3.46 in the assay with 786-O; 3.33 in the assay on A549; 3.91 in the assay on DU145; 2.81 in the assay on FB; 4.14 in the assay with HEPG2; 2.83 with OVCAR4.

Take `OCc1c[nH]c2ccccc12` [Indole-3-carbinol]: the Euclidean distance turned out to be 1.05 in the assay on 786-O; 1.17 in the assay on A549; 0.838 in the assay on DU145; 0.767 in the assay with FB; 0.598 in the assay on HEPG2; 1.05 with OVCAR4.

Turning to `C[C@H](NC(=O)Cc1cc(F)cc(F)c1)C(=O)N[C@@H]1C(=O)N(C)c2ccccc2-c2ccccc21`, the Euclidean distance with 786-O came to 0.725; in the assay on A549 it was 1.36; with DU145 it was 1.17; in the assay with FB, 1.09; in the assay on HEPG2 it was 0.895; in the assay on OVCAR4, 0.686.

As to `C=C(c1ccc(C(=O)O)cc1)c1cc2c(cc1C)C(C)(C)CCC2(C)C` [Bexarotene], the Euclidean distance amounted to 2.33 in the assay with 786-O; 2 in the assay with A549; 1.58 with DU145; 1.39 in the assay on FB; 1.63 in the assay on HEPG2; 1.48 with OVCAR4.

`CC1=C(/C=C/C(C)=C/C=C/C(C)=C\C(=O)O)C(C)(C)CCC1` [Isotretinoin]: the Euclidean distance in the assay with 786-O was 1.68; in the assay with A549, 1.11; in the assay with DU145, 1.24; in the assay on FB, 1.94; in the assay on HEPG2, 1.63; with OVCAR4, 1.46.

Consider `O=c1ncn2nc(Sc3ccc(F)cc3F)ccc2c1-c1c(Cl)cccc1Cl`, for which the Euclidean distance with 786-O amounted to 1.78; in the assay on A549, 0.873; in the assay on DU145, 1.38; in the assay with FB, 1.63; in the assay with HEPG2 it was 1.25; in the assay on OVCAR4 it was 1.55.

With `C[C@H](Nc1ncnc2nc[nH]c12)c1cc2cccc(Cl)c2c(=O)n1-c1ccccc1` [Duvelisib (IPI-145. INK1197)], the Euclidean distance in the assay on 786-O amounted to 2.36; in the assay with A549, 1.56; with DU145, 2.77; in the assay with FB, 2.98; in the assay on HEPG2, 1.32; with OVCAR4 it was 1.91.

The values above are taken from the supplement of paper PMC10127200.
